Some test systems named below: DU-145 prostate; K-562 leukemia; MDA-MB-231 breast; RXF 393 renal; SF-268 CNS; SF-295 CNS; SF-539 CNS; UACC-257 melanoma; M14 melanoma; HCT-15 colon; HT29 colon; SNB-75 CNS; SNB-19 CNS; U251 CNS; PC-3 prostate; SK-MEL-5 melanoma; UACC-62 melanoma; LOX IMVI melanoma; SK-MEL-28 melanoma; MALME-3M melanoma.
Common to all, as to assay: NCI-60 one-dose screen, 48 h (100 = growth as untreated, 0 = no growth, -100 = all killed)
Holding throughout (conditions): 10 µM unless noted

The structures appear in SMILES notation. The panel holds about 83,000 compounds, 20% with a hit somewhere; the sample as a whole holds those more often.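 Cells were grown in 96-well plates and exposed to the test compound at a single concentration for 48 hours; results are reported as percent growth, with values below 10 considered active.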 A number with no mark means an inactive call. Active and inactive are the calls of the source.

Here are results for ten molecules from PubChem BioAssay (NCI).

Take `CC(C)CCC[C@@H](C)[C@H]1CCC2C3=CCn4c(=O)ccc(=O)n4C3CC[C@@]21C` (stereo partly specified): the growth is -93.7% (active) in the assay on DU-145 prostate; -40% (active) in the assay with K-562 leukemia; -89.2% (active) in the assay on MDA-MB-231 breast; -76% (active) with RXF 393 renal; -91.6% (active) in the assay with SF-268 CNS; -92.3% (active) in the assay on SF-295 CNS. Also, the growth with SF-539 CNS was -99.5% (active); in the assay with UACC-257 melanoma, -79.3% (active); with M14 melanoma, -98% (active); in the assay on HCT-15 colon, -44.6% (active); in the assay with HT29 colon it was -63.7% (active); in the assay on SNB-75 CNS, -100% (active). Further, the growth in the assay on SNB-19 CNS was -96.8% (active); in the assay with U251 CNS it was -96.9% (active); in the assay on PC-3 prostate, -85.5% (active); in the assay with SK-MEL-5 melanoma, -100% (active); in the assay on UACC-62 melanoma, -97.5% (active); in the assay on LOX IMVI melanoma, -89.5% (active). In addition, in the assay with SK-MEL-28 melanoma, the growth was -93% (active).

As to `O=C1C=CC(=Nc2cc(Br)c(O)c(Br)c2)C=C1`, the growth with DU-145 prostate was 102%; in the assay on K-562 leukemia, 12.6%; in the assay with MALME-3M melanoma it was 70.2%; with MDA-MB-231 breast it was 72.6%; in the assay with SF-268 CNS, 82.7%; in the assay on SF-295 CNS, 101%. For the same molecule, the growth was 86.4% in the assay with SF-539 CNS; 90.9% with UACC-257 melanoma; 65.1% in the assay on HCT-15 colon; 62% in the assay on HT29 colon; 68.3% in the assay on SNB-75 CNS; 96.8% in the assay on SNB-19 CNS. Also, the growth was 43.7% in the assay on U251 CNS, 87.4% in the assay with SK-MEL-5 melanoma, 48.6% in the assay on LOX IMVI melanoma and 75.1% in the assay on SK-MEL-28 melanoma.

As to `COC(=O)[C@]12CC[C@@H](C)[C@H](C)[C@@H]1C1=CC[C@@H]3[C@@]4(C)C(C=O)=C[C@@](C)(CO)C4=CC[C@@]3(C)[C@]1(C)CC2`, the growth with DU-145 prostate is 39.9%; in the assay with K-562 leukemia it was 16.4%; in the assay on MALME-3M melanoma, 60.1%; in the assay on MDA-MB-231 breast, 53.2%; in the assay on SF-268 CNS, 48.3%; in the assay with SF-295 CNS, 24.9%. The growth with SF-539 CNS is 29.8%; with M14 melanoma it was 28.5%; in the assay on HCT-15 colon it was 9.41% (active); in the assay on HT29 colon, 14.5%; in the assay on SNB-75 CNS, 62.6%; in the assay on SNB-19 CNS it was 39.4%. In addition, the growth with U251 CNS was 23.4%; in the assay on PC-3 prostate, 16.2%; in the assay on SK-MEL-5 melanoma, 35.2%; with UACC-62 melanoma, 42.9%; with LOX IMVI melanoma it was 26.1%; with SK-MEL-28 melanoma, 26.9%.

With `O[C@H]1CO[C@H]2[C@@H]1OC[C@@H]2Oc1ccc(Nc2ccnc(Nc3ccc(O[C@H]4CO[C@H]5[C@@H]4OC[C@@H]5O)c(Cl)c3)n2)cc1Cl`, the growth in the assay on DU-145 prostate is 7.26% (active); in the assay with K-562 leukemia it was 5.05% (active); with MALME-3M melanoma, 13.2%; in the assay with MDA-MB-231 breast, 21.8%; in the assay with SF-268 CNS, 16.4%; in the assay on SF-295 CNS, 7.74% (active). Moreover, the growth was 8.89% (active) in the assay with SF-539 CNS; 31.8% in the assay on UACC-257 melanoma; 26.4% in the assay with HCT-15 colon; 9.26% (active) in the assay with HT29 colon; -1.57% (active) with SNB-75 CNS; 7.59% (active) in the assay with SNB-19 CNS. For the same molecule, the growth is 7.71% (active) in the assay with U251 CNS; 15.7% in the assay on PC-3 prostate; -74% (active) in the assay on UACC-62 melanoma; -8.35% (active) in the assay on LOX IMVI melanoma; 20.4% in the assay with SK-MEL-28 melanoma.

`COc1cc2oc3cc(C)oc(=O)c3c2cc1OC`: the growth is 99.6% with DU-145 prostate; 128% with K-562 leukemia; 99.4% in the assay on MDA-MB-231 breast; 104% in the assay with RXF 393 renal; 108% with SF-268 CNS; 89.7% in the assay with SF-295 CNS. Moreover, the growth is 94.8% in the assay on SF-539 CNS; 92.8% in the assay with UACC-257 melanoma; 102% in the assay with M14 melanoma; 91.9% in the assay with HCT-15 colon; 91.5% in the assay on HT29 colon; 103% with SNB-75 CNS. Also, the growth in the assay with SNB-19 CNS is 86.8%; in the assay on U251 CNS it was 102%; in the assay on PC-3 prostate it was 98.4%; in the assay with SK-MEL-5 melanoma, 95.1%; in the assay on UACC-62 melanoma, 90.9%; in the assay with LOX IMVI melanoma, 103%. In the assay with SK-MEL-28 melanoma, the growth was 115%.

Consider `CCCCN(Cc1ccc(C(=O)NO)cc1)C(=O)Nc1ccc(OCCCCCCCCCn2cc(CCCCC(=O)N[C@H](C(=O)N3C[C@H](O)C[C@H]3C(=O)NCc3ccc(-c4scnc4C)cc3)C(C)(C)C)nn2)cc1`, for which the growth in the assay on DU-145 prostate is 50.8%; in the assay with K-562 leukemia, 16.2%; in the assay with MALME-3M melanoma it was 23.8%; in the assay with MDA-MB-231 breast, 59.6%; with SF-268 CNS it was 36.2%; in the assay on SF-295 CNS, 92%. For the same molecule, the growth is 32% in the assay on SF-539 CNS; 60% with UACC-257 melanoma; 88.7% in the assay on HCT-15 colon; 19.8% with HT29 colon; 34.6% in the assay with SNB-75 CNS; 29.5% with SNB-19 CNS. Also, the growth in the assay with U251 CNS was 34.8%; with PC-3 prostate it was 27.8%; with UACC-62 melanoma it was 35.9%; in the assay on LOX IMVI melanoma, 23.2%; with SK-MEL-28 melanoma, 62.8%.

For `COc1cc(-c2ncn(/C=C\c3nnco3)n2)cc(C(F)(F)F)c1`, the growth was 18.4% in the assay on DU-145 prostate; 6.9% (active) with K-562 leukemia; 2.52% (active) in the assay with MALME-3M melanoma; -26.2% (active) in the assay with RXF 393 renal; 10.9% with SF-268 CNS; 53.6% in the assay on SF-295 CNS. Also, the growth with SF-539 CNS was 6.11% (active); in the assay on UACC-257 melanoma, 53%; in the assay with HCT-15 colon, 17.6%; in the assay with SNB-75 CNS it was 4.47% (active); in the assay on SNB-19 CNS, 23.3%; in the assay with U251 CNS it was 14.7%. The growth in the assay with PC-3 prostate was 33.6%; in the assay with SK-MEL-5 melanoma it was -11.8% (active); in the assay with UACC-62 melanoma, 13.2%; in the assay with LOX IMVI melanoma, -27.3% (active); in the assay with SK-MEL-28 melanoma, 6.79% (active).

`COC1=CC(c2ccc[nH]2)=N/C1=C\c1[nH]c(C)c(C(=O)OCCn2cc(CCC[C@@H]3Cc4cc(O)ccc4C4CC[C@]5(C)[C@@H](O)CC[C@H]5C43)nn2)c1C` (stereo partly specified): the growth was 50.1% with DU-145 prostate; 51.9% in the assay on K-562 leukemia; 131% in the assay with MALME-3M melanoma; 60.1% in the assay with RXF 393 renal; 69.9% in the assay on SF-268 CNS; 96.1% in the assay with SF-295 CNS. In addition, the growth with SF-539 CNS was 64.2%; in the assay with UACC-257 melanoma, 96.4%; in the assay on HCT-15 colon, 25%; with HT29 colon, 18.9%; with SNB-75 CNS, 44.7%; in the assay on U251 CNS it was 47.1%. Besides, the growth was 50.4% in the assay with PC-3 prostate, 88.2% in the assay on SK-MEL-5 melanoma, -17% (active) in the assay with LOX IMVI melanoma and 94.5% in the assay with SK-MEL-28 melanoma.

In the case of `CC(C)CCC[C@@H](C)[C@H]1CCC2C3=CCC4C(=O)C=CC(=O)C4C3CC[C@@]21C` (stereo partly specified), the growth in the assay on DU-145 prostate is 26.6%; with K-562 leukemia, 9.94% (active); with MDA-MB-231 breast, 28.6%; in the assay on RXF 393 renal it was -66.6% (active); with SF-268 CNS it was 20.4%; with SF-295 CNS it was -61.2% (active). The growth was -25.6% (active) in the assay on SF-539 CNS; -3.37% (active) with UACC-257 melanoma; 17.5% with M14 melanoma; 3.29% (active) in the assay on HCT-15 colon; 11.3% in the assay on HT29 colon; 7.34% (active) in the assay on SNB-75 CNS. The growth in the assay on SNB-19 CNS was 38.2%; with U251 CNS, 11.5%; in the assay on PC-3 prostate it was 9.01% (active); in the assay on SK-MEL-5 melanoma, -48.5% (active); in the assay with UACC-62 melanoma, 28.7%; in the assay with LOX IMVI melanoma it was -43.4% (active). The growth in the assay with SK-MEL-28 melanoma was 41.9%.

On to `O=c1[nH]nc(-c2ccc(Cl)cc2)cc1Cc1ccccc1`, for which the growth in the assay with DU-145 prostate is 104%; in the assay with K-562 leukemia, 79%; in the assay with MDA-MB-231 breast, 79.5%; with RXF 393 renal, 3.35% (active); in the assay on SF-268 CNS it was 99.4%; in the assay on SF-295 CNS, 89.6%. Also, the growth with SF-539 CNS is 65.2%; in the assay with UACC-257 melanoma it was 84.3%; in the assay on HCT-15 colon, 103%; in the assay on HT29 colon, 108%; in the assay with SNB-75 CNS, 88.3%; in the assay on SNB-19 CNS it was 101%. Also, the growth was 92.5% with U251 CNS; 90.9% with PC-3 prostate; 105% in the assay on SK-MEL-5 melanoma; 79.3% with UACC-62 melanoma; 93.4% in the assay with LOX IMVI melanoma; 114% in the assay on SK-MEL-28 melanoma.
